Laboratory results: PMC4552634, “A New Set of Chemical Starting Points with Plasmodium falciparum Transmission-Blocking Potential for Antimalarial Drug Discovery” (PLoS ONE, 2015)
Where two headings read alike, the source gives them in different places. Out of some 13,000 compounds screened, about 3,200 (25%) showed an effect of 50% or more. The list shows a part of the results.

Tested on: P. falciparum stage V gametocytes
Design: BacTiter-Glo ATP luminescence viability of purified stage V gametocytes in 384-well plates, per cent inhibition versus DMSO
Details: 48 h, 5 µM, inhibitor

Structure (SMILES) | % Inhibition | % Inhibition (% Inhibition)
CCN(CC)CCN(Cc1ccc(-c2ccc(C(F)(F)F)cc2)cc1)C(=O)Cn1c(SCc2ccc(F)cc2)nc(=O)c2sccc21 [TCMDC-140572] | 78.9% | –
CCCC(C)C(=O)N1CCOC(COCc2cccc(C(F)(F)F)c2)(c2ccc(Cl)cc2)C1 (stereo not drawn) [TCMDC-141953] | 24.89% | –
COc1ccc(OC)c2c1CCN(C)C2Cc1cccc2ccccc12 (centres unmarked) [TCMDC-137509] | 12.85% | –
CN(Cc1cnc2nc(N)nc(N)c2n1)c1ccc(C(=O)NC(CCC(=O)O)C(=O)O)cc1 (centres unmarked) [TCMDC-125488] | – | 31.4%
CC1CCCN1Cc1cccc(-c2ccc(C(=O)NCCOc3ccccc3)s2)c1 (stereo not drawn) [TCMDC-133066] | -6.821% | –
CC(C)CCN1CCCN(Cc2cccc(NC(=O)c3ccc(Cl)c(Cl)c3)c2)CC1 [TCMDC-141827] | 68.73% | –
CC(O)C1CCCCN1C(=O)c1ccc(-c2ccc(-c3nc4ccccc4[nH]3)s2)cc1 (centres unmarked) [TCMDC-132330] | -3.595% | –
CCNc1cc(C(=O)N[C@@H](Cc2ccccc2)[C@H](O)CNCCc2cc(OC)cc(OC)c2)cc(N2CCCCS2(=O)=O)c1 [TCMDC-134842] | 28.85% | –
O=C(/C=C/c1ccc(Cl)c(Cl)c1)NCCC1CCC(N2CCC(c3c[nH]c4ccc(O)cc34)CC2)CC1 (stereo not drawn) [TCMDC-139824] | -86.05% | –
CCCNC(=O)c1cncc(-c2ccc(CNC3Cc4ccccc4C3)cc2)c1 [TCMDC-134242] | -9.717% | –
NCCCCc1c(-c2ccc(Cl)c(Cl)c2)[nH]c2ccc(Cl)cc12 [TCMDC-125841] | 97.12% | –
c1ccc(-c2nc(Nc3ccncc3)sc2-c2ccccc2)cc1 [TCMDC-139027] | -36.52% | –
O=C(c1ccccc1)N1CCC(CN2CCOC(c3ccccc3)(c3ccccc3)C2)CC1 [TCMDC-136346] | 86.1% | –
O=C(Nc1cccc(-c2ccc(CN3CCCC3)cc2)c1)c1ccc(Cl)cc1 [TCMDC-132630] | 10.82% | –
C=CCOC(=O)O[C@@H]1[C@@H](OC(=O)OCC=C)[C@@H](OC)O[C@H](COC(c2ccccc2)(c2ccccc2)c2ccccc2)[C@H]1OC(=O)OCC=C [TCMDC-139139] | 34.95% | –
O=C1c2ccc([N+](=O)[O-])cc2C(=O)N1c1ccc2[nH]ncc2c1 [TCMDC-131599] | -5.185% | –
COc1ccc(CCN(C)CCCOc2ccc(NC(=O)c3cccc4c(=O)c5ccccc5[nH]c34)cc2)cc1OC [TCMDC-132116] | 43.65% | –
CCN(CC)C(C)(C)CN(Cc1ccc(-c2ccc(C(F)(F)F)cc2)cc1)C(=O)Cn1c(CCc2cccc(F)c2F)nc(=O)c2ccccc21 [TCMDC-141049] | 64.05% | –
CCN1CCCC(CNC(=O)/C(=C/C=C/c2cc3cc(Cl)c(Cl)cc3[nH]2)OC)C1 (centres unmarked) [TCMDC-139380] | -27.83% | –
CCn1ncc(Cl)c1CN(C)S(=O)(=O)c1ccc2ccccc2c1 [TCMDC-124904] | 17.76% | –
Cc1cccc2[nH]c(-c3cccc(-c4ccc(NC(=O)C(C)CN5CCOCC5)cc4)c3)nc12 (stereo not drawn) [TCMDC-137138] | 85.59% | –
CN(C)Cc1ccc(-c2ccc3c(Nc4ccc(Cl)cc4F)ccnc3c2)o1 [TCMDC-138389] | 51.2% | –
Cc1noc(C)c1S(=O)(=O)N(C)Cc1ccc(-c2ccc(Cl)cc2)o1 [TCMDC-125303] | -57.93% | –

Structure (SMILES) | % Inhibition | % Inhibition (% Inhibition)
CC(NC(=O)c1ccc(O)c(-c2ccc(Cl)c(Cl)c2)c1)C(=O)NCCN1CCCC1 (centres unmarked) [TCMDC-140827] | -9.232% | –
CC1(C)N=C(N)N=C(N)N1OCCSc1ccccc1 [TCMDC-131670] | -8.546% | –
CCOc1cc(C(=O)NC2CCN(Cc3ccccc3)C2)ccc1-c1nc2ccc(Cl)cc2[nH]1 (centres unmarked) [TCMDC-140911] | -5.376% | –
Cc1cc(C)c(CON2C(N)=NC(N)=NC2(C)C)cc1C [TCMDC-131652] | -5.978% | –
COc1ccc(-c2csc(N(CCCN(C)C)C(=O)c3cc4c(C)nn(-c5ccccc5)c4s3)n2)cc1 [TCMDC-124034] | 46.49% | –
O=c1cc(NCCC(CNCCc2ccccc2)NCc2cc(Br)cc(Br)c2)[nH]c2ccccc12 (centres unmarked) [TCMDC-140344] | 98.47% | –
Cc1cc(CN2CCC(N3CC(c4ccccc4)(c4ccccc4)OC3=O)C2)ccc1O (stereo not drawn) [TCMDC-136072] | -30.84% | –
CC(C)CN1C(=O)C(c2ccc(F)c(F)c2)=C(O)C1c1ccccc1 (stereo not drawn) [TCMDC-141919] | 11.18% | –
O=C(Cc1cnc[nH]1)Nc1cccc(-c2ccc(-c3nc4ccc(C(F)(F)F)cc4[nH]3)cc2)c1 [TCMDC-136952] | -24.24% | –
Cc1ccnc(-n2c(C)cc(C=C3SC(=Nc4ccccc4)N(Cc4ccco4)C3=O)c2C)c1 [TCMDC-125659] | -67.39% | –
Nc1nc(N)c2c(Cl)c(N3CCOCC3)ccc2n1 [TCMDC-137868] | -6.497% | –
CC(C)(C)c1ccc(NC(=O)c2ccc(CN3CCCN(CC4CCCCC4)CC3)cc2)cc1 [TCMDC-136428] | -70.52% | –
Cc1[nH]c(C)c(-c2ccc(S(=O)(=O)c3ccc(Cl)cc3)cc2)c(=O)c1Br [TCMDC-137414] | 77.4% | –
CC[C@H](C)CNC(=O)c1cncc(-c2ccc(CN(C)C3CCN(C)CC3)cc2)c1 [TCMDC-134233] | 22.49% | –
CCCc1c(C(=O)Nc2ccc3c(c2)CCN(C2CCC2)CC3)cnn1-c1ccc(Cl)cc1 [TCMDC-136081] | 40.23% | –
O=C(/C=C/c1ccc(Cl)c(Cl)c1)N1CCC(CNCc2cccc3cc[nH]c23)CC1 [TCMDC-134168] | -34.36% | –
O=C(Nc1cccc(-c2ccc(CN3CCCC3)cc2)c1)c1cccc(Cl)c1 [TCMDC-132643] | 24.88% | –
N#Cc1cccc(-c2nc(NCc3cccc(C(F)(F)F)c3)nn2-c2cccc(C(F)(F)F)c2)c1 [TCMDC-133548] | -85.5% | –
CC(C)c1ccc(CN2CCCCC(NC(=O)c3cc(-c4cccc(F)c4)cs3)C2)cc1 (centres unmarked) [TCMDC-134463] | -60.78% | –
FC(F)(F)c1cccc(CNCCCCCNCc2ccc(Cl)cc2)c1 [TCMDC-140403] | 31.4% | –
Cc1ccc(NC(=O)Nc2ccc(S(=O)(=O)c3ccc(NC(=O)Nc4ccc(C)c(Cl)c4)cc3)cc2)cc1Cl [TCMDC-124273] | 85.03% | –
CN1CCN(c2cccc(-c3nnc(-c4cccc(OCC(=O)NCc5ccc(C(F)(F)F)cc5)c4)o3)c2)CC1 [TCMDC-134943] | 0.9055% | –
CC(C)(C)c1ccc(OCC(=O)NC2CCN(c3ccnc4cc(Cl)ccc34)C2)cc1 (centres unmarked) [TCMDC-133670] | 64.95% | –

Structure (SMILES) | % Inhibition | % Inhibition (% Inhibition)
Cc1ccc(-n2ncc(C(=O)Nc3cc(Cl)cc(Cl)c3)c2C2CCNCC2)cc1C [TCMDC-124409] | 57.45% | –
Cc1cccc2[nH]c(-c3ccc(-c4ccc(CNCc5ccccc5)cc4)s3)nc12 [TCMDC-132709] | -2.299% | –
CC(C)NCc1cccc(-c2ccc(-c3nc4ccc(C(F)(F)F)cc4[nH]3)cc2)c1 [TCMDC-132742] | -56.16% | –
O=C(Nc1ccc(C(F)(F)F)cc1)Nc1ccccc1N1CCNCC1 [TCMDC-133726] | 29.85% | –
COc1cccc(C(=O)NC(c2ccc(Cl)cc2Cl)c2cc(Cl)c3cccnc3c2O)c1 (centres unmarked) [TCMDC-124342] | 31.32% | –
COc1cccc(-c2cccc(CNC3CCN(CC4Cn5c(=O)ccc6ccc(F)c4c65)CC3)c2)c1 (stereo not drawn) [TCMDC-134412] | 5.028% | –
COc1ccc(-c2nc(NC(=O)CS(=O)(=O)c3ccccc3)sc2C)cc1 [TCMDC-123525] | 48.52% | –
CCCCCCn1c(Sc2ccc(C#N)c([N+](=O)[O-])c2)nnc1-c1cc(OC)cc(OC)c1 [TCMDC-135589] | 37.66% | –
COc1ccc2nccc([C@@H](O)CN3CCC(CO)(NCc4cc5ccccc5o4)CC3)c2c1 [TCMDC-140494] | 12.97% | –
Cc1[nH]c(C)c(-c2ccc(Oc3ccc(OC(F)(F)F)cc3)cc2)c(=O)c1Br [TCMDC-138826] | – | 69.76%
CCN(CC)Cc1ccc2c(=O)cc(CCc3cccc(F)c3F)n(CC(=O)N(Cc3ccc(-c4ccc(C(F)(F)F)cc4)cc3)C(C)C)c2c1 [TCMDC-141567] | 74.8% | –
CCc1ccc(NC(=O)c2ccc(CN3CCCN(Cc4ccc(C)s4)CC3)cc2)cc1 [TCMDC-136449] | 10.45% | –
O=C(NC1CCN(c2ccnc3cc(Cl)ccc23)C1)c1cccc(F)c1 (stereo not drawn) [TCMDC-133656] | 0.5042% | –
N=C(N)NCCN(Cc1ccccc1)c1ccc(Cl)cc1 [TCMDC-131838] | 72.85% | –
CC(C)c1ccc(CN2CCC(NC(=O)c3ccc(-c4cccc(Cl)c4)s3)CC2)cc1 [TCMDC-134347] | -17.88% | –
COc1ccc(Cl)cc1N1CCN(CCCNC(=O)c2ccc(-c3nc4ccncc4[nH]3)c(Br)c2)CC1 [TCMDC-140145] | -23.34% | –
C=CCN(c1nc(NC)nc(NCc2c(OC)cccc2OC)n1)C1CCCC1 [TCMDC-134844] | -44.26% | –
CCC(C)NCC(O)(c1ccc(Cl)cc1)c1ccc(Cl)cc1 (stereo not drawn) [TCMDC-123502] | 68.55% | –
Cc1ccc(O)c(-c2cc(C(=O)Nc3ccc(S(=O)(=O)N4CCCCCC4)cc3)[nH]n2)c1 [TCMDC-125201] | -31.36% | –
Cn1c(-c2ccccc2)cc2c3c(N)nc(N)nc3ccc21 [TCMDC-137985] | 110.7% | –
NC(=O)C1CCN(Cc2ccc(-c3ccc(-c4nc5cc(F)ccc5[nH]4)cc3)cc2)CC1.O=C(O)C(F)(F)F [TCMDC-132693] | 4.411% | –
Cc1[nH]c(C)c(-c2ccc(Oc3ccc(OC(F)(F)F)cc3)cc2)c(=O)c1Br [TCMDC-137325] | – | 14.7%
